Results filed as inconclusive are left out. Active and inactive are the calls of the source. How the source made its calls, unless noted: active means hit-call score of the fitted dose curve at least 0.9, where 1 is the maximum; inconclusive means response in the unintended direction; inactive means score below 0.9.
Experiments:
[1] = target: human RAR-related Orphan Receptor gamma (RORg), RORC (gene 6097) (UniProt P51449); assay: ATG_RORg_TRANS: Attagene TRANS-FACTORIAL HepG2 Assay for human RAR-related Orphan Receptor gamma (RORg) (AID 2283011)
Outline: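 Transient MRTU transfection of HepG2 (TRANS format, exogenous NR-Gal4 chimera). 24 h dosing. Total RNA → oligo(dT) RT → PCR → 6-FAM labelling → HpaI cut → CE. Gain vs DMSO.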

[2] = target: Retinoic acid receptor RXR-alpha (Homo sapiens) (UniProt P19793); assay: ATG_RXRa_TRANS: Attagene TRANS-FACTORIAL HepG2 Assay for human Retinoid X Receptor alpha (RXRa) (AID 2283012)
Outline: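 HepG2 cells transiently transfected with multiplexed GAL4-UAS reporter units and chimeric NR-GAL4 fusions, dosed 24 h. Reporter mRNA measured by RT-PCR, FAM labelling, HpaI digestion and capillary electrophoresis; gain-of-signal fitted relative to DMSO baseline.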

[3] = target: human Retinoid X Receptor beta (RXRb), RXRB (gene 6257) (UniProt P28702); assay: ATG_RXRb_TRANS: Attagene TRANS-FACTORIAL HepG2 Assay for human Retinoid X Receptor beta (RXRb) (AID 2283013)
Outline: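 HepG2 cells transiently transfected with multiplexed reporter units driven by GAL4-UAS and exogenous chimeric NR-Gal4 proteins; treated 24 h. Reporter mRNA measured by RT-PCR, 6-FAM labelling and capillary electrophoresis; gain-of-signal fitted versus DMSO baseline.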

[4] = target: human Vitamin D Receptor (VDR), VDR (gene 7421) (UniProt P11473); assay: ATG_VDR_TRANS: Attagene TRANS-FACTORIAL HepG2 Assay for human Vitamin D Receptor (VDR) (AID 2283022)
Outline: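 RT-PCR/capillary electrophoresis read-out of reporter mRNA induction in transiently transfected HepG2; 24 h dosing; chimeric NR-Gal4 (TRANS format); gain-of-signal fit against DMSO baseline.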

[5] = target: human Thyroid Receptor alpha (THRa1), THRA (gene 7067) (UniProt P10827); assay: ATG_THRa1_TRANS: Attagene TRANS-FACTORIAL HepG2 Assay for human Thyroid Receptor alpha (THRa1) (AID 2283014)
Outline: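 Transient HepG2 transfection, NR-Gal4 chimera driving GAL4-UAS reporters; 24 h compound exposure; total RNA, oligo(dT) RT, PCR, fluorescent primer extension, capillary electrophoresis. Upward direction vs DMSO control.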

[6] = read-out: Interleukin-1 alpha (IL1a), IL1A (gene 3552); assay: BSK_BE3C_IL1a: BioMAP Diversity Plus: BE3C Assay for Interleukin-1 alpha (IL1a) Biomarker Activity (AID 2283016; active means hit-call score of the fitted dose curve at least 0.9, where 1 is the maximum; inactive means score below 0.9); conditions: primary human bronchial epithelial cells; actives raise or lower the signal
Outline: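 Human primary bronchial epithelial cells (BE3C system) were dosed with compound and IL-1a measured by ELISA 24 h later. Activity was fitted bidirectionally against DMSO baseline; cytotoxicity was tracked in parallel cultures by SRB total-protein staining.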

[7] = read-out: Monocyte Chemoattractant Protein-1 (MCP1), CCL2 (gene 6347); assay: BSK_3C_MCP1: BioMAP Diversity Plus: 3C Assay for Monocyte Chemoattractant Protein-1 (MCP1) Biomarker Activity (AID 2283017; active means hit-call score of the fitted dose curve at least 0.9, where 1 is the maximum; inactive means score below 0.9); conditions: primary human endothelial cells (HUVEC); actives raise or lower the signal
Outline: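 HUVEC, 3C system; 24 h chemical exposure; MCP-1 by ELISA; bidirectional curve fit vs DMSO baseline.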

[8] = read-out: Monocyte Chemoattractant Protein-1 (MCP1), CCL2 (gene 6347); assay: BSK_4H_MCP1: BioMAP Diversity Plus: 4H Assay for Monocyte Chemoattractant Protein-1 (MCP1) Biomarker Activity (AID 2283018; active means hit-call score of the fitted dose curve at least 0.9, where 1 is the maximum; inactive means score below 0.9); conditions: primary human endothelial cells (HUVEC); actives raise or lower the signal
Outline: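 Human umbilical vein endothelial cells (4H system) dosed with chemical; MCP-1 measured by ELISA 24 h after dosing. Bidirectional curve fitting against DMSO negative control as baseline; parallel SRB total-protein staining tracks overt cytotoxicity.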

[9] = read-out: Human Leukocyte Antigen - DR isotype (HLADR), HLA-DRA (gene 3122); assay: BSK_3C_HLADR: BioMAP Diversity Plus: 3C Assay for Human Leukocyte Antigen - DR isotype (HLADR) Biomarker Activity (AID 2283019; active means hit-call score of the fitted dose curve at least 0.9, where 1 is the maximum; inactive means score below 0.9); conditions: primary human endothelial cells (HUVEC); actives raise or lower the signal
Outline: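 HUVEC, 3C stimulation, 24 h post-dose; HLA-DR by ELISA; bidirectional curve fit vs DMSO baseline; gain or loss of signal scored.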

[10] = read-out: Interleukin-8 (IL8), CXCL8 (gene 3576); assay: BSK_3C_IL8: BioMAP Diversity Plus: 3C Assay for Interleukin-8 (IL8) Biomarker Activity (AID 2283020; active means hit-call score of the fitted dose curve at least 0.9, where 1 is the maximum; inactive means score below 0.9); conditions: primary human endothelial cells (HUVEC); actives raise or lower the signal
Outline: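 Primary human umbilical vein endothelial cells (3C system) were exposed to test chemical for 24 h, then IL-8 was quantified by ELISA. Responses were fitted bidirectionally against DMSO vehicle as baseline.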

[11] = BSK_3C_SRB: Viability Assessment in the BioMAP Diversity Plus: 3C Assay (AID 2283023; active means hit-call score of the fitted dose curve at least 0.9, where 1 is the maximum; inactive means score below 0.9;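 further: cells read 24 h after compound dosing; fitted both ways against DMSO so a hit may be signal rise or drop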); conditions: primary human endothelial cells (HUVEC)
Outline: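 HUVEC, 24 h post-dose; 10% TCA fix, 0.1% SRB stain, A560 nm. Bidirectional curve fit vs DMSO negative control.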

[12] = read-out: Matrix Metallopeptidase 1 (MMP1), MMP1 (gene 4312); assay: BSK_BE3C_MMP1: BioMAP Diversity Plus: BE3C Assay for Matrix Metallopeptidase 1 (MMP1) Biomarker Activity (AID 2283024; active means hit-call score of the fitted dose curve at least 0.9, where 1 is the maximum; inactive means score below 0.9); conditions: primary human bronchial epithelial cells; actives raise or lower the signal
Outline: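 Primary human bronchial epithelial cells were dosed with test chemicals, and MMP1 levels were measured by ELISA 24 h later. Data were fitted bidirectionally against DMSO as the negative control and activity baseline.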

[13] = read-out: Pselectin, SELP (gene 6403); assay: BSK_4H_Pselectin: BioMAP Diversity Plus: 4H Assay for Pselectin Biomarker Activity (AID 2283026; active means hit-call score of the fitted dose curve at least 0.9, where 1 is the maximum; inactive means score below 0.9); conditions: primary human endothelial cells (HUVEC); actives raise or lower the signal
Outline: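 Primary human umbilical vein endothelial cells were exposed to test chemical for 24 h, then cell-surface P-selectin was quantified by ELISA. Activity was fitted bidirectionally against DMSO as negative control and baseline.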

[14] = BSK_4H_SRB: Viability Assessment in the BioMAP Diversity Plus: 4H Assay (AID 2283027; active means hit-call score of the fitted dose curve at least 0.9, where 1 is the maximum; inactive means score below 0.9;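 further: cells exposed to compound for 24 h before staining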;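 on AC50: curves fitted both ways versus DMSO so AC50 may be loss or gain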); conditions: primary human endothelial cells (HUVEC)
Outline: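 Absorbance at 560 nm of SRB-stained total protein served as the viability read-out in confluent primary human umbilical vein endothelium 24 h after chemical treatment. Curves were fitted bidirectionally against DMSO as negative control.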

[15] = BSK_BE3C_SRB: Viability Assessment in the BioMAP Diversity Plus: BE3C Assay (AID 2283028; active means hit-call score of the fitted dose curve at least 0.9, where 1 is the maximum; inactive means score below 0.9;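 on AC50: fitted both ways so AC50 may mark signal gain or loss versus DMSO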); conditions: primary human bronchial epithelial cells
Outline: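 Primary human bronchial epithelium; chemical dosing, 24 h; 10% TCA fix, 0.1% SRB stain, A560; bidirectional fit vs DMSO baseline.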

[16] = read-out: Thrombomodulin, THBD (gene 7056); assay: BSK_3C_Thrombomodulin: BioMAP Diversity Plus: 3C Assay for Thrombomodulin Biomarker Activity (AID 2283029; active means hit-call score of the fitted dose curve at least 0.9, where 1 is the maximum; inactive means score below 0.9); conditions: primary human endothelial cells (HUVEC); actives raise or lower the signal
Outline: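 Primary human umbilical vein endothelial cells (3C system) were exposed to chemical for 24 h, then thrombomodulin levels were measured by ELISA. Activity was fitted bidirectionally against the DMSO negative control as baseline.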

[17] = read-out: Urokinase-type plasminogen activator receptor (uPAR), PLAUR (gene 5329); assay: BSK_4H_uPAR: BioMAP Diversity Plus: 4H Assay for Urokinase-type plasminogen activator receptor (uPAR) Biomarker Activity (AID 2283030; active means hit-call score of the fitted dose curve at least 0.9, where 1 is the maximum; inactive means score below 0.9); conditions: primary human endothelial cells (HUVEC); actives raise or lower the signal
Outline: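 HUVEC, 24 h post-dose; uPAR by ELISA; bidirectional fit vs DMSO baseline.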

[18] = BSK_3C_Vis: BioMAP Diversity Plus: 3C Assay for Morphology Visualization (AID 2283025; active means hit-call score of the fitted dose curve at least 0.9, where 1 is the maximum; inactive means score below 0.9;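 further: fitted both ways so gain or loss versus DMSO counts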); conditions: primary human endothelial cells (HUVEC)
Outline: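 Human umbilical vein endothelial cells in the 3C system were imaged by light microscopy 24 h after chemical dosing to record cell morphology. Activity was fitted bidirectionally against DMSO as negative control and baseline; the endpoint serves as a background control.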

[19] = read-out: E-selectin (Homo sapiens) (UniProt P16581); assay: BSK_3C_Eselectin: BioMAP Diversity Plus: 3C Assay for Eselectin Biomarker Activity (AID 2283015; active means hit-call score of the fitted dose curve at least 0.9, where 1 is the maximum; inactive means score below 0.9); conditions: primary human endothelial cells (HUVEC); actives raise or lower the signal
Outline: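 HUVEC, 3C stimulation; compound exposure 24 h; E-selectin by ELISA; gain- or loss-of-signal fitted bidirectionally vs DMSO baseline.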

[20] = read-out: Monokine induced gamma interferon (MIG), CXCL9 (gene 4283); assay: BSK_3C_MIG: BioMAP Diversity Plus: 3C Assay for Monokine induced gamma interferon (MIG) Biomarker Activity (AID 2283021; active means hit-call score of the fitted dose curve at least 0.9, where 1 is the maximum; inactive means score below 0.9); conditions: primary human endothelial cells (HUVEC); actives raise or lower the signal
Outline: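 Primary human umbilical vein endothelial cells in the 3C system were exposed to chemical for 24 h, after which MIG was quantified by ELISA. Activity was fitted bidirectionally against DMSO as negative control and baseline.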

Measured: AC50

human Vitamin D Receptor (VDR), VDR (gene 7421), sequence (P11473 whole entry, looked up, the tested form may be a part): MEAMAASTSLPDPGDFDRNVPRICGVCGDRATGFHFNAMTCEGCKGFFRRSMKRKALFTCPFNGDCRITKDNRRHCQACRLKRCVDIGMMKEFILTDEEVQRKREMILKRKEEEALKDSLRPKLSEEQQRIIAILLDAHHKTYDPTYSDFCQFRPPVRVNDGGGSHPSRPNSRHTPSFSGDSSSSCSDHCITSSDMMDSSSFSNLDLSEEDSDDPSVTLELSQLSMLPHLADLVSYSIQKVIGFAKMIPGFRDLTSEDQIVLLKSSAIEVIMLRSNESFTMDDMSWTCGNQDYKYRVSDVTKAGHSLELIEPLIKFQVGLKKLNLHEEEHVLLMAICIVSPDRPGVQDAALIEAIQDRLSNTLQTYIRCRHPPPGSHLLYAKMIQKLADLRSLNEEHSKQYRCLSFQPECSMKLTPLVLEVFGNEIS
human Thyroid Receptor alpha (THRa1), THRA (gene 7067), sequence (P10827 whole entry, looked up, the tested form may be a part): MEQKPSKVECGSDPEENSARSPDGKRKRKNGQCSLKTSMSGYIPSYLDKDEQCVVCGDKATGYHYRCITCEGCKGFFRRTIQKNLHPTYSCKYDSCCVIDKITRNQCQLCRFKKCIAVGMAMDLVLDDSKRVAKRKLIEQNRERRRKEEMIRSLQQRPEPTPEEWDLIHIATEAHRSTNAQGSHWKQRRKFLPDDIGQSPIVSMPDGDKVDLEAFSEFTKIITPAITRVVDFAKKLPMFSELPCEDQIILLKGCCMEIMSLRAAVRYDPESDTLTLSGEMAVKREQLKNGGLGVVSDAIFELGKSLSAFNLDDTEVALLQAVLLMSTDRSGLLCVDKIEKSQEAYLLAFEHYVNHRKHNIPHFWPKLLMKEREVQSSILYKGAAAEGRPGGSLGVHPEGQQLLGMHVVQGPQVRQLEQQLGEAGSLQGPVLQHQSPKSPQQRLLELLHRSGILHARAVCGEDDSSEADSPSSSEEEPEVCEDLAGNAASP
human RAR-related Orphan Receptor gamma (RORg), RORC (gene 6097), sequence (P51449 whole entry, looked up, the tested form may be a part): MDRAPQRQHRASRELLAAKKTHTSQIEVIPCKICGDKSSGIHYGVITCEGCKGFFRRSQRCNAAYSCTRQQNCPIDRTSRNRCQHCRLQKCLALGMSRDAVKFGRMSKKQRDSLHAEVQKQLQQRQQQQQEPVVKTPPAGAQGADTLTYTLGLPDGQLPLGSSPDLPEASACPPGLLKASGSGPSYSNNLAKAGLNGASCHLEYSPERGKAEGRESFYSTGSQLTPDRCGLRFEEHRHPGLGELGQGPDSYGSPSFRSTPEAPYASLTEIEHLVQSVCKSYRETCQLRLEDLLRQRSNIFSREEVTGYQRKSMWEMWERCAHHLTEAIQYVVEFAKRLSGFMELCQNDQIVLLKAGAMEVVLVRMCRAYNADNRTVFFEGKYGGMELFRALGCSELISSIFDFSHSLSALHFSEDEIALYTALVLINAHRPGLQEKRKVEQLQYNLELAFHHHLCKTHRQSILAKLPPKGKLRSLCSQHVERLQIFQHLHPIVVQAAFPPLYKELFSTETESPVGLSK
human Retinoid X Receptor beta (RXRb), RXRB (gene 6257), sequence (P28702 whole entry, looked up, the tested form may be a part): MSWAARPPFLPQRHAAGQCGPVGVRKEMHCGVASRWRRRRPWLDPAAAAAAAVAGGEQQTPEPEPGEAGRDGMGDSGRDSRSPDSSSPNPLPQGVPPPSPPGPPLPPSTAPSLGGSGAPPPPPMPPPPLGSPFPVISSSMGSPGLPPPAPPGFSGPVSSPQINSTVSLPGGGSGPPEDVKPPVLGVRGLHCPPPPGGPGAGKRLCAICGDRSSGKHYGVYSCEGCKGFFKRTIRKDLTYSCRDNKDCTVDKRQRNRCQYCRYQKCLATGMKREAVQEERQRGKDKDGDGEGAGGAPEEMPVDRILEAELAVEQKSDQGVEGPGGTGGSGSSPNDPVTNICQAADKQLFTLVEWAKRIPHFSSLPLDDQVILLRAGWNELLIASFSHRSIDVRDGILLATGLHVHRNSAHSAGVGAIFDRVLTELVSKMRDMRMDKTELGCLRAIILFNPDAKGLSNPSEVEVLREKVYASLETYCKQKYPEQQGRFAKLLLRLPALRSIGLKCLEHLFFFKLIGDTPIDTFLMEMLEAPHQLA
Retinoic acid receptor RXR-alpha (Homo sapiens), sequence (P19793 whole entry, looked up, the tested form may be a part): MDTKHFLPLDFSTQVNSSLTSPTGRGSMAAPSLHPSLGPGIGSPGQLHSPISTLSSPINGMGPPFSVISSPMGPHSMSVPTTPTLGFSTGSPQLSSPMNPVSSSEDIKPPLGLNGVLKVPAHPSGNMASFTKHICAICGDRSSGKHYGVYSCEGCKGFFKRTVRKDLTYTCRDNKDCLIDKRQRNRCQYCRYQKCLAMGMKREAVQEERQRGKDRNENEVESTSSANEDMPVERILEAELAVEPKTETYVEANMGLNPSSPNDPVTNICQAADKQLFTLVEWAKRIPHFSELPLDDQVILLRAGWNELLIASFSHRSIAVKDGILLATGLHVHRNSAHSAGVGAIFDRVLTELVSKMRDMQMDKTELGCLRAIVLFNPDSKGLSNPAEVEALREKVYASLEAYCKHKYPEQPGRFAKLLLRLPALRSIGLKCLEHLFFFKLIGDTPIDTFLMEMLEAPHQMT
E-selectin (Homo sapiens), sequence (P16581 whole entry, looked up): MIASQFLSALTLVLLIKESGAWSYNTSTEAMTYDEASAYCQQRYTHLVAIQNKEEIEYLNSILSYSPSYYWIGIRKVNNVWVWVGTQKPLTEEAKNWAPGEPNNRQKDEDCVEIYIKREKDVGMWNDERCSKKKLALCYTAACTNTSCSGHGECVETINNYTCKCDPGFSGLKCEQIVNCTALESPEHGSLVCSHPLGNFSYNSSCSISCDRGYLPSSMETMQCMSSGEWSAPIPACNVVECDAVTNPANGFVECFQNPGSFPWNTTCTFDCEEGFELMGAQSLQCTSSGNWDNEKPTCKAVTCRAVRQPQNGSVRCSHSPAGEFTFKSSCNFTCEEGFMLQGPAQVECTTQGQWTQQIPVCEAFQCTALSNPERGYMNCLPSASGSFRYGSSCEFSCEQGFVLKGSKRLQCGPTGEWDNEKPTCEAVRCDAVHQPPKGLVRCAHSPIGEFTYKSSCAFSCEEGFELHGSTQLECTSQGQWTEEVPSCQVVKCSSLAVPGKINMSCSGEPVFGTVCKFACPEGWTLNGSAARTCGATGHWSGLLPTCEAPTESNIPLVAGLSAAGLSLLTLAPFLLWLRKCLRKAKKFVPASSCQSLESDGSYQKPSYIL

CCCCCCCCSCc1cc(C)c(O)c(CSCCCCCCCC)c1
inactive: [1] | [2] | [3] | [4]

CCCCCCCCCCCCCCCCCC(=O)OCCCCCCCCCCCCCC(C)C
inactive: [1] | [2] | [3] | [4]

CCCC[N+](C)(CCCC)CCCC
inactive: [1] | [2] | [3] | [4]

CC/C=C\CCCCO
inactive: [1] | [2] | [5]

CC(C)CCCC(C)(C)O
not listed: [4] | [5] | [18] | [19] | [20]
inactive: all other assays above

C=C(C)C(=O)OCCC[Si](OC)(OC)OC
inactive: [1] | [2] | [5]

Brc1cc(Br)cc(Br)c1
active: [3] 59.7 µM
inactive: [1] | [2] | [5] | [4]

NNC(=O)OCc1ccccc1
inactive: [1] | [2] | [3] | [5] | [4]

CCCCCCCCCCCCS
inactive: [1] | [2] | [3] | [6] | [4] | [15] | [16] | [17]
active: [7] 29.5 µM | [8] 23.8 µM | [9] 20 µM | [10] 20 µM | [11] 26.5 µM | [12] 20 µM | [18] 20 µM | [13] 20 µM | [14] 29.6 µM

C[C@]12CC[C@@H]3c4ccc(O)cc4CC[C@H]3[C@@H]1CC[C@@H]2O
active: [7] 12.2 µM | [8] 9.45 µM | [9] 16.1 µM | [18] 13.7 µM | [14] 12.4 µM | [17] 8.9 µM
not listed: [11] | [19] | [20]
inactive: all other assays above

CC(=O)c1ccc(O)cc1
inactive: [1] | [2] | [3] | [5] | [4]

C=CC(C)(CCC=C(C)C)OC(=O)CC (centres undefined)
inactive: [1] | [2] | [3] | [4]

O=S1(=O)CC(Cl)(Cl)C(Cl)(Cl)C1
active: [6] 1.33 µM | [7] 0.961 µM | [8] 0.537 µM | [9] 0.327 µM | [10] 0.548 µM | [11] 5.02 µM | [12] 2.15 µM | [18] 20 µM | [13] 0.194 µM | [14] 0.992 µM | [15] 1.18 µM | [17] 0.921 µM
inactive: [1] | [2] | [3] | [5] | [16]

CC(=O)OC(C)(C)C1CC=C(C)CC1 (centres undefined)
inactive: [1] | [2] | [3] | [6] | [10] | [12] | [15] | [16]
active: [19] 31 µM | [7] 31.3 µM | [8] 29.8 µM | [9] 31.3 µM | [11] 31.5 µM | [18] 38.9 µM | [13] 31.2 µM | [14] 31 µM | [17] 30.8 µM

c1ccc2c(c1)-c1ccc3ccc4cccc5cc-2c1c3c45
active: [19] 0.575 µM
inactive: [20]

CCCC1CCC(=O)CC1
inactive: [1] | [4]

CC(C)OB(OC(C)C)OC(C)C
inactive: [1] | [5]

CCCCCC#CC(=O)OC
active: [3] 100 µM
inactive: [2]

CC(O)CN (centres undefined)
inactive: [2]

CC1=C(C=O)C(C)(C)CCC1
inactive: [1] | [5] | [4]

CCCCCc1cccc(=O)o1
inactive: [2] | [3]

NS(=O)(=O)c1cc(C(=O)O)c(NCc2ccco2)cc1Cl
inactive: [1] | [5] | [4]

CC1=CCC(=C(C)C)CC1
inactive: [2] | [3]

CC1(C)CC(=O)CC(C)(C)N1
inactive: [1] | [4]

COc1ccc(OC)cc1
inactive: [1] | [4]

CCCCC1CCCCC(=O)O1 (centres undefined)
inactive: [2]

Reference: PubChem BioAssay (EPA / NIEHS)
